From PubChem BioAssay AID1159580 (chemical genetic matrix, 2015)
In all, about 5,500 compounds went through this assay and about 2,000 (36%) were called active. Another 18% or so got no clear call; they are omitted. No stated cut-off is given here; in the data, active means normalized growth mostly below about 0.91 (no sharp cut-off); inconclusive means no clear call, values can overlap the other calls; inactive means mostly above about 0.92. Some of the results follow.

Test: chemical genetic growth profiling, strain panel (AID 1159580);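 further: tested at 20 µM; growth read once vehicle control cultures reached saturation at 30 °C; 1 = growth at the plate median or of vehicle wells; lower values mean less growth of the strain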
Details: S. cerevisiae deletion strains, growth OD

Measured: normalized growth

COc1ccc2c(c1)c(CC(=O)O)c(C)n2Cc1ccc(Cl)cc1
inactive: locus YAL013W, strain DEP1, active compounds read low 0.994 | locus YAL040C, strain CLN3, active compounds read low 0.96 | locus YCL061C, strain MRC1 (second series), active compounds read low 1 | locus YDR150W, strain NUM1, active compounds read low 1.02 | locus YDR363W, strain ESC2, active compounds read low 0.972 | locus YER002W, strain NOP16, active compounds read low 0.999 | locus YGR078C, strain PAC10, active compounds read low 0.981 | locus YGR229C, strain SMI1, active compounds read low 0.941 | locus YMR307W, strain GAS1, active compounds read low 1 | locus YNL175C, strain NOP13, active compounds read low 0.966 | locus YNL197C, strain WHI3, active compounds read low 0.95 | locus YNL224C, strain SQS1, active compounds read low 0.981 | locus YNL322C, strain KRE1, active compounds read low 0.994 | locus YOR083W, strain WHI5 (second series), active compounds read low 0.953 | locus YPL055C, strain LGE1, active compounds read low 0.996 | locus YPL241C, strain CIN2, active compounds read low 0.994
